ALDH1A1 block – inhibitors of human aldehyde dehydrogenase 1A1. P00352. Purified ALDH1A1, NADH fluorescence, propionaldehyde substrate. Potency, µM (top dose mostly 75.3 µM), actives largely listed as inhibitors. 7.3% of 220,000 active. AID 1030; active means well fitted inhibition curve with a large enough effect, not every such curve was filed as active; inconclusive means small, poorly fitted or top-dose-only effect, or another doubt; inactive means no such curve, though single readings can be large or run the other way
IMPase Li inh – cell-permeable IMPase inhibitors with lithium potentiation | CHO-M1 cells, IP1 TR-FRET (IP-One), carbachol + lithium | Potency, µM (doses to about 59.4 µM), usual class: inhibitors | 0.35% of 210,000 active | AID 1457;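 further: IP1 builds up when IMPase is blocked and the TR-FRET signal falls; nearly all actives have a fitted effect of over 50% in size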
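CHO cells stably expressing M1 receptor (2000/well, cultured 16–30 h) treated 30 min at 37C with compound plus low lithium. Cytosolic IP1 by TR-FRET (665/620 ratio and 620 channel) after 10 min lysis; AC50 by Hill fit.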
HPGD inh – inhibitors of human 15-hydroxyprostaglandin dehydrogenase (HPGD). purified HPGD, NADH fluorescence kinetic, PGE2 substrate. Potency, µM, hits mostly inhibitors. 4.3% of 150,000 active. AID 894; active means well fitted inhibition curve with a large enough effect, not every such curve was filed as active; inconclusive means small, poorly fitted or top-dose-only effect, or another doubt; inactive means no such curve, though single readings can be large or run the other way
Target sequence (P15428 whole entry, looked up): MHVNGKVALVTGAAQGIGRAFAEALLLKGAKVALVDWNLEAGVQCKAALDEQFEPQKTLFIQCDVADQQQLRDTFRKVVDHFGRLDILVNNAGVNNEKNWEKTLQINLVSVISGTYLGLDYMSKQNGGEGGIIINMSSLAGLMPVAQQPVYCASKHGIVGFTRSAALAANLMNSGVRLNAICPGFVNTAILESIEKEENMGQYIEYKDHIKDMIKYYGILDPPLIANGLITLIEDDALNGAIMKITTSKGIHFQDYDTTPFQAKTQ
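20 nM HPGD preincubated 15 min at room temperature with compound in 50 mM Tris-HCl pH 8, 0.01% Tween 20. Started with 1 mM NAD+ and 30 uM prostaglandin E2; NADH fluorescence (360/450 nm) read 5 times over 30-s intervals, last minus first.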
NPSR antag – antagonists of human neuropeptide S receptor cAMP signaling; Q6W5P4; CHO-NPSR cells, cAMP TR-FRET, antagonist mode; Potency, µM (titrated, usually from 38.3 µM), hits mostly inhibitors; 1% of 220,000 active; AID 1461; further: nearly all actives have a fitted effect of over 50% in size
Target sequence (Q6W5P4 whole entry, looked up): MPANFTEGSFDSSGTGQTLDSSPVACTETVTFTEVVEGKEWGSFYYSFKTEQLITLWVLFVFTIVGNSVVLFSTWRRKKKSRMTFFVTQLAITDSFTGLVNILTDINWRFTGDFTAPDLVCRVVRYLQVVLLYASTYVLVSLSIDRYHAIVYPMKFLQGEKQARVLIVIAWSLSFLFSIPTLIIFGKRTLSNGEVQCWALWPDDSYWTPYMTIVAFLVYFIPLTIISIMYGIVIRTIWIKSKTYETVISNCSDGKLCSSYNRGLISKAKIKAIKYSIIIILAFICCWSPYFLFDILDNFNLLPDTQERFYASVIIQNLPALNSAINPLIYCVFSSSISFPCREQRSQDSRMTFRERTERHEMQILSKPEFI
IMPase inh – cell-permeable inhibitors of inositol monophosphatase (IMPase) | CHO-M1 cells, IP1 accumulation, HTRF TR-FRET ratio | inhibition (IP1 accumulation), % at 46.1 µM | 120,000 tested, under 10 active | P97697 | AID 901; active means well fitted curve in the direction sought with a large enough effect in the signal ratio, not every such curve was filed as active; inconclusive means small, poorly fitted or top-dose-only effect, or a change in a side signal; inactive means no such curve, though single readings can be large or run the other way; the % refers to the signal ratio;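 further: cells stimulated with carbachol in lithium chloride buffer; higher means more IMPase inhibition seen as more IP1 and lower FRET ratio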
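Measured: the HTRF emission ratio (665/620 nm) plus the 620 nm donor channel, each fitted to the Hill equation to give AC50. Cells were CHO-M1 given compounds up to 46 uM and a 30 min carbachol stimulation at 37C.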
ALOX12 inhib – 12-hLO (ALOX12) enzyme inhibition. 0.12% of 150,000 active. Potency, µM (series often up to 57.1 µM), hits mostly inhibitors. AID 1452. purified 12-hLO, xylenol orange hydroperoxide absorbance. P18054; further: nearly all actives have a fitted effect of over 55% in size
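Xylenol orange chromogenic assay: hydroperoxide from 12hLO oxidises Fe(II), giving red-shifted Fe(III)-XO absorbance. Conditions: 150 nM enzyme, 40 uM arachidonic acid, 25 mM Hepes pH 7.0, 0.01% Triton X-100, 30 min, room temperature.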
Numbers stand for hits; [ ] = another dose, or the depositor's remark. The list is not random: actives were taken first. Their share in the collection is about 8.9%. Unless noted, the call rests on the fitted dose curve; in most records, active means well fitted curve in the direction sought with a large enough effect; inconclusive means small, poorly fitted or top-dose-only effect, or another doubt; inactive means no such curve, though single readings can be large; an effect the other way counts as inactive or inconclusive.

`COc1ccc(NC(=O)CN2CCN(CC(=O)Nc3ccccc3F)CC2)c(OC)c1` gave ALDH1A1 block 18µM, IMPase Li inh inactive, HPGD inh inactive, NPSR antag inactive, IMPase inh inactive and ALOX12 inhib inactive.
`N#Cc1cccc(CS(=O)(=O)c2ccccc2)c1` gave ALDH1A1 block inactive, IMPase Li inh inactive and HPGD inh inactive.
Screening CS(=O)(=O)CCNCc1nc(-c2ccc3ncnc(Nc4ccc(OCc5cccc(F)c5)c(Cl)c4)c3c2)cs1 returned ALDH1A1 block inactive, IMPase Li inh inactive, HPGD inh inactive and ALOX12 inhib inactive.
For CC1(C)Cc2c(c(=S)nc(-c3ccccc3)n2CCCN2CCOCC2)CO1 the results were ALDH1A1 block inactive, IMPase Li inh inactive, HPGD inh inactive, NPSR antag inactive, IMPase inh inactive and ALOX12 inhib inactive.
`COc1ccc(N2CC(O)=C(c3nc4ccccc4s3)C2=N)c(OC)c1` gave ALDH1A1 block inactive, IMPase Li inh inactive, HPGD inh inconclusive, NPSR antag inactive, IMPase inh inactive and ALOX12 inhib inactive.
`O=C(O)CCCN1C(=O)C2C3CC(C2C1=O)C1C(c2ccccc2)c2sc(=O)n(-c4ccccc4)c2SC31` (centres undefined) gave ALDH1A1 block inactive, IMPase Li inh inactive and NPSR antag inactive.
`O=C1CN(C(=O)c2ccc(Br)o2)C(c2ccccc2)c2cc(Cl)ccc2N1` (centres undefined) gave ALDH1A1 block inactive, IMPase Li inh inactive, HPGD inh inactive, NPSR antag inactive, IMPase inh inactive and ALOX12 inhib inactive.
For O=C(O)CCC(NC(=O)c1cncc(O)c1)C(=O)O (centres undefined) the results were ALDH1A1 block inactive, IMPase Li inh inactive, HPGD inh inconclusive, NPSR antag inactive, IMPase inh inactive and ALOX12 inhib inactive.
For CCOC(=O)N1CCN(C(=O)CN(c2cccc(C)c2)S(=O)(=O)c2ccc(C)cc2)CC1 the results were ALDH1A1 block inconclusive, IMPase Li inh inactive, HPGD inh inactive, NPSR antag inactive, IMPase inh inactive and ALOX12 inhib inactive.
`C=CCN1C(=O)/C(=N/n2cnnc2)c2ccccc21` gave ALDH1A1 block 0.0631µM, IMPase Li inh inactive, HPGD inh inactive, NPSR antag inactive, IMPase inh inactive and ALOX12 inhib inactive.
Screening COc1ccc(NC2CCN(C3CC(=O)N(c4ccc(F)c(Cl)c4)C3=O)CC2)cc1 (centres undefined) returned ALDH1A1 block 1.12µM, IMPase Li inh inactive, HPGD inh inconclusive, NPSR antag inactive, IMPase inh inactive and ALOX12 inhib inactive.
For COc1ccc(Br)cc1CNc1ccc2[nH]c(=O)[nH]c2c1 the results were ALDH1A1 block inactive, IMPase Li inh inactive and NPSR antag inactive.
O=C(CSc1nnc(COc2ccc(Cl)cc2)o1)N1c2ccccc2CCc2ccccc21 was read as ALDH1A1 block 22µM, IMPase Li inh inactive, HPGD inh inactive, NPSR antag inactive, IMPase inh inactive and ALOX12 inhib inactive.
For Clc1ccc(N2CCN(c3ncnc4c3oc3ccccc34)CC2)cc1 the results were ALDH1A1 block inconclusive, IMPase Li inh 10µM, HPGD inh inconclusive, NPSR antag inactive, IMPase inh inactive and ALOX12 inhib inactive.
Clc1ccc(Cl)c(Nc2ccnc(SCc3ccccc3)n2)c1 was read as ALDH1A1 block inactive[13.5 µM], IMPase Li inh inactive, HPGD inh inactive and ALOX12 inhib inactive[11.4 µM].
`COc1ccc(C)cc1-n1nnnc1SCn1nnc2ccccc2c1=O` gave ALDH1A1 block 18µM, IMPase Li inh inactive, HPGD inh inactive, NPSR antag inactive, IMPase inh inactive and ALOX12 inhib inactive.
`CCC(C)NC(=O)C(NS(=O)(=O)c1cccc2nsnc12)c1ccccc1` (centres undefined) gave ALDH1A1 block inactive, IMPase Li inh inactive, HPGD inh inactive, NPSR antag inactive, IMPase inh inactive and ALOX12 inhib inactive.
Screening COc1ccc(CC(=O)N2CCN(C(=O)Cc3ccc(OC)cc3)CC2)cc1 returned ALDH1A1 block inactive, IMPase Li inh inactive, HPGD inh inactive, NPSR antag inactive, IMPase inh inactive and ALOX12 inhib inactive.
O=C(O)c1ccc(-n2[nH]c3c(c2=O)CCCC3)cc1 was read as ALDH1A1 block inconclusive, IMPase Li inh inactive and NPSR antag inactive.
Screening Cc1cc(C(=O)OCC(=O)N2CC(=O)Nc3ccccc32)c(C)n1-c1ccc(F)cc1 returned ALDH1A1 block inconclusive, IMPase Li inh inactive, HPGD inh inactive, NPSR antag inactive, IMPase inh inactive and ALOX12 inhib inactive.
Screening CC(NC(=O)c1ccco1)C(=O)N1CCc2ccccc2C1 (centres undefined) returned ALDH1A1 block inactive, IMPase Li inh inactive, HPGD inh inactive, NPSR antag inactive, IMPase inh inactive and ALOX12 inhib inactive.
For N#CC(c1cccc(Cl)c1)c1ccc2c(C(F)(F)F)cc(C(F)(F)F)nc2n1 (centres undefined) the results were ALDH1A1 block inconclusive, IMPase Li inh inactive, HPGD inh inactive, NPSR antag 10µM, IMPase inh inconclusive and ALOX12 inhib inactive.
CCN1C(=O)/C(=c2\sc3nc(=O)c(Cc4ccccc4)nn3c2=O)c2ccccc21 was read as NPSR antag inactive.
For O=c1oc2ccccc2c(N2CCCCC2)c1CN1CCCCC1 the results were ALDH1A1 block 14µM, IMPase Li inh inactive, HPGD inh inactive, NPSR antag inactive, IMPase inh inactive and ALOX12 inhib inactive.
`CCCNC(=O)Nc1nccs1` gave ALDH1A1 block inactive, IMPase Li inh inactive, HPGD inh inactive, NPSR antag inactive, IMPase inh inactive and ALOX12 inhib inactive.
O=C(Nc1sc2c(c1C(=O)N1CCOCC1)CCCCC2)c1cccnc1 was read as ALDH1A1 block 22.4µM, IMPase Li inh inactive and NPSR antag inactive.
`CC1(c2ccccc2)CC(C)(C)N2C(=O)C3(C(C#N)=C(N)Oc4cc(O)ccc43)c3cccc1c32` (centres undefined) gave ALDH1A1 block inactive, IMPase Li inh inactive, HPGD inh inactive, NPSR antag inconclusive, IMPase inh inactive and ALOX12 inhib inactive.
For Clc1ccc(OCCCn2cncn2)cc1Cl the results were ALDH1A1 block 11µM, IMPase Li inh inactive, HPGD inh inactive, NPSR antag inactive, IMPase inh inactive and ALOX12 inhib inactive.
Screening Cc1cccnc1Sc1c([N+](=O)[O-])ncn1C returned ALDH1A1 block 16µM, IMPase Li inh inactive, HPGD inh inactive, NPSR antag inactive, IMPase inh inactive and ALOX12 inhib inactive.
`COc1ccc(-c2nc3cnc(OC)nc3n(CCC#N)c2=O)cc1` gave ALDH1A1 block inactive and IMPase Li inh inactive.
Screening COc1cc(OC)cc(-c2nnc(SCc3cccc(C(=O)O)c3)o2)c1 returned ALDH1A1 block inactive, IMPase Li inh inactive, HPGD inh 11µM, NPSR antag inconclusive, IMPase inh inactive and ALOX12 inhib inactive.
Cc1ccc(Cn2c(SCC(=O)NCC3CCCO3)nc3c2c(=O)n(C)c(=O)n3C)cc1 (centres undefined) was read as ALDH1A1 block 22.4µM, IMPase Li inh inactive and NPSR antag inactive.
NC(=O)CC[C@@H]1NC(=O)[C@H](CO)NC(=O)c2cc([N+](=O)[O-])cc(I)c2NCCCC[C@@H](C(N)=O)NC(=O)[C@H](Cc2ccc(O)cc2)NC1=O was read as ALDH1A1 block inactive, IMPase Li inh inactive, HPGD inh inactive, NPSR antag inactive and ALOX12 inhib inactive.
S=c1[nH]nc(-c2ccccc2Cl)n1CC1CCCO1 (centres undefined) was read as ALDH1A1 block 14µM, IMPase Li inh inactive, HPGD inh inactive, NPSR antag inactive, IMPase inh inactive and ALOX12 inhib inactive.
Screening CCn1c(SCC(=O)N/N=C/c2cc(OC)c(OC)c(OC)c2)nc2ccccc21 returned ALDH1A1 block 25.1µM, IMPase Li inh inactive, HPGD inh inactive, NPSR antag inactive and ALOX12 inhib inactive.
`Cc1cc2cc(C)c(SCC(=O)NCc3ccco3)nc2cc1C` gave ALDH1A1 block inactive, IMPase Li inh inactive and NPSR antag inactive.

Screening results from PubChem BioAssay.
